This note sets out measurements from PubChem BioAssay (NCI).

Compounds without any hit were thinned out: in the full panel of roughly 83,000, 20% have a hit.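 Negative percent growth values reflect cell death: -40 means 40% of the cells present at the start died, and -100 means all died.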 Unmarked numbers belong to inactive results. Calls of active or inactive are those of the source.

The subject of the experiment is SNB-75 CNS. The experiment is described as follows: NCI-60 one-dose screen, 48 h (100 = growth as untreated, 0 = no growth, -100 = all killed). The settings on record: 10 µM unless noted. Here is the method:
Growth inhibition of the SNB-75 human tumor cell line is measured as a screen for anti-cancer activity. Cells are grown in 96 well plates and exposed to the test compound for 48 hours. Compounds are tested at a single concentration, which is 10^-5 M for most compounds. The reported endpoint is percent growth (GI% or GIPRCNT), where numbers from 0 - 100% represent growth inhibition, and numbers from -100% - 0 represent cell death. For example, a value of 40 represents 60% growth inhibition. A value of 0 means no net growth occurred over the course of the experiment. A value of -40 indicates 40% of cells at the beginning of the experiment died by the end of the experiment. A value of -100 means all cells are dead at the end of the experiment.
NCI-60 Human Tumor Cell Lines Screen was performed using the standard one-dose NCI protocol, which is described in more detail at https://dtp.cancer.gov/discovery_development/nci-60/default.htm.
Compounds with GIPRCNT values below 10 were considered active. Activity score was based on GIPRCNT using the following formula: […]
Score is 0 for GIPRCNT values of 100 or above, 50 for GIPRCNT values of 0, and 100 for GIPRCNT values of -100.
`NS(=O)(=O)c1cc(Br)c2c(c1)S(=O)(=O)NCN2`: the growth was 117%. Then `CCCCCCCC/C=C\CCCCCCCCOc1cccc(CC(=O)NCC[N+]2(C)CCOCC2)c1`, with 49.9%; and `COC1(OC)C2(Cl)C=C(c3ccccc3)C1(Cl)C(Cl)=C2Cl` (stereo not given), with 67%. As for `COc1cc2cc(Oc3ccc(NC(=O)Nc4cccc(C(F)(F)F)c4)cc3)c(C)nc2cc1OCCN1CCCCC1`, the growth was -70.3% (active). `COc1ccc(C(=O)COc2cccc(/C=C3\CSc4ccc(C)cc4C3=O)c2)cc1`: the growth is 95%. Take `Cn1cc(C(=O)NCCC(=N)N)cc1NC(=O)CN=C(N)N`: the growth is 88.9%. Then `COC(=O)c1c2c(c(C)[n+]([O-])c1C)C(=O)C=C(NCc1ccc(F)c(Cl)c1)C2=O`, with -96.9% (active). For `Clc1ccc(Nc2ccnc(N3CCN(c4ccnc5cc(Cl)ccc45)CC3)n2)cc1` the value was 27.7%. For `C=C(C)CCCC(C)CC#N` (stereo not given) the value was 91.3%.

With `CCOC(=O)n1cc(C2=C(c3cn(C)c4ccccc34)COC2=O)c2ccccc21`, the growth is 26.4%. For `CC(=O)c1cc(C)c(OC(=O)c2ccccc2)c(C)c1` the value was 82.6%. Take `COc1ccc(/C=C2\SC(=O)N(CN3CCN(c4cc5c(cc4F)c(=O)c(C(=O)O)cn5C4CC4)CC3)C2=O)cc1`: the growth is 85.1%. Turning to `COc1cccc(Nc2nc(NCCO)c3ccccc3n2)c1`, the growth is 63.7%.

For the molecule `N#CC1=C(N)Oc2cc(N)ccc2C1c1ccc(F)cc1` (stereo not given), the growth is 67.2%. For `O=S(=O)(Nc1ccccc1Cl)c1ccc(-c2cnc(C3CC3)o2)cc1`, the growth is -13.4% (active). For `CC(C)NCC(O)COc1ccc(CCOCC2CC2)cc1` (stereo not given) the value was 99.3%; for `Cc1nc2nc(C(F)(F)F)[nH]c2nc1C`, 85.1%.

Take `CC1CCCCN1S(=O)(=O)c1ccc(CN=C=S)cc1` (stereo not given): the growth is 69.3%. Then `CSc1nnc(-c2sc3nnc(-c4ccccc4)c(-c4ccccc4)c3c2O)o1`, with 78.4%; and `O=C(NC1CC1)c1cc2n(n1)CC(c1ccccc1)N2` (stereo not given), with 91.2%. For `CCN1CCN(c2nc3ccccc3c3c(=O)c4cc(F)ccc4sc23)CC1` the value was 39.7%. On to `O=c1oc2ccccc2cc1-c1csc(N/N=C/c2cc3ccccc3nc2Cl)n1`, for which the growth is 96.7%. For `O=C(O)CCN1CCN(c2cccc(Cl)c2)CC1` the value was 84%. For the molecule `CC(C)N1CCN(c2ccc(OC[C@H]3CO[C@](Cn4cncn4)(c4ccc(Cl)cc4Cl)O3)cc2)CC1`, the growth is 89.7%.

`N#CCCN1CCN(CCC#N)C1=S`: the growth is 95.6%. Take `CN1CCN(c2ccc3nc(-c4ccc5nc(-c6ccc(C(F)(F)F)cc6)[nH]c5c4)[nH]c3c2)CC1`: the growth is 29.6%.

For `COc1ccc(C2SC(C)C(=O)N2CCc2cccs2)cc1OC` (stereo not given), the growth is 69.1%. As for `COc1ccc(OC2=C(C#N)C(=N)N3c4ccccc4Sc4ccccc4C3N2)cc1` (stereo not given), the growth is 69%. As to `O=C(CCc1nnc2sc(-c3ccccc3)nn12)c1nc2ccccc2[nH]1`, the growth was 83.9%. Then `COc1cccc2c(=O)c3c(sc12)c(NCCN(C)C)nc1ccccc13`, with -5.46% (active); and `Oc1ccccc1/C=N/Nc1nc2ccccc2s1`, with 45.6%. For the molecule `COc1ccc(-c2nc3sc(C)nn3c2-c2nc3cc(C)c(C)cc3[nH]2)cc1`, the growth is 87.1%. In the case of `CCOC(=O)C1=C(C)N2C(=NC3=C(CCCC/C3=C\c3cc(OC)c(OC)c(OC)c3)C2c2cc(OC)c(OC)c(OC)c2)S1` (stereo not given), the growth was 89.4%.

On to `COc1cc(NC(=O)COc2ccccc2)c(C(N)=O)cc1OC`, for which the growth was 17.9%. For `Cc1cccc2c(=O)c3c(sc12)c(NCCNCCO)nc1ccccc13` the value was 32.8%; for `NC(=O)c1cc(I)ccc1NC(=O)COc1ccc(Cl)cc1Cl`, 113%. For `CC1=C(C/C=C(\C)CCC[C@H](C)CCC[C@H](C)CCCC(C)C)C(=O)c2ccccc2C1=O` the value was 95.1%; for `COc1cc(/C=C2\C(=O)Nc3ccccc32)cc(OC)c1O`, 23.1%. Then `CCCCC(CCCC)(S(=O)(=O)CC)S(=O)(=O)CC`, with 98.4%; and `COc1cc(C(=O)/C=C/c2c(-c3cccs3)nc3sccn23)cc(OC)c1OC`, with -27.7% (active).
